Source: PubChem BioAssay (National Center for Advancing Translational Sciences (NCATS))
Rows were chosen to be rich in hits. Some 3.8% of all compounds tested hit in one or more screens of this group.
A549 viability – counter-screen for Nrf2 inhibitors: cytotoxicity in A549 cells; A549 ARE-Fluc cells, CellTiter-Fluor viability, 18-24 h; Potency, µM (series often up to 46 µM), most hits filed as inhibitors; actives 0.16% (n = 390,000); AID 504648
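Cytotoxicity counterscreen: CellTiter-Fluor fluorescence was measured in A549 ARE_Fluc cells after 18-24 h of compound exposure in a concentration series. The subsequent BugLite luminescent read reports ARE-luciferase activity.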
ATXN viability – viability counter-screen for ATXN expression inhibitors | S2 cells (HEK-293 line with an ATXN2-luciferase reporter) viability, CellTiter-Fluor protease fluorescence, 24 h | actives 0.49% (n = 400,000) | AID 651635 | Potency, µM (top dose mostly 56.7 µM), most hits filed as cytotoxic; further: nearly all actives have a fitted effect of over 40% in size
TGFb SMAD3 inh – inhibitors of TGF-b signaling; HepG2 CAGA-GFP TGF-b/SMAD3 reporter, GFP fluorescence, 18 h; TGF-beta stimulated, 500 pg/mL final; Potency, µM (top dose mostly 46.1 µM), actives largely listed as inhibitors; actives 1.2% (n = 410,000); further: nearly all actives have a fitted effect of over 65% in size
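HEPG2 CAGA-GFP reporter cells (1000/well, DMEM with 1% FBS) received compounds, then recombinant TGF-beta at 500 pg/mL final for 18 hours at 37 degrees C. Per-cell GFP summed per well was normalised to unstimulated and stimulated DMSO controls before curve fitting.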
Nrf2 inh – Nrf2 pathway inhibition. actives 2.1% (n = 360,000). Potency, µM (top dose mostly 46 µM), usual class: inhibitors. A549 ARE-Fluc reporter, luciferase luminescence, 18-24 h. AID 504444; further: nearly all actives have a fitted effect of over 60% in size
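Cells were seeded and rested 2 h, then exposed to compounds for 18-24 h. CellTiter-Fluor was read first as a viability measure. BugLite was added 15 min before the final luminescent read of ARE-luciferase activity in A549 cells.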
HepG2 tox-1 – HepG2 cytotoxicity, counter-screen for TGF-b inhibitors; HepG2 CAGA-GFP viability, ATP luminescence, 18 h; Potency, µM (titrated, usually from 46.1 µM), usual class: cytotoxic; actives 0.76% (n = 410,000)
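HepG2 CAGA-GFP cells (1000/well, DMEM with 1% FBS) received compound, then TGF-beta at 500 pg/mL final, and were incubated 18 hours at 37 degrees C. Viability was read by CellTiter-Glo luminescence. Media-only wells were set as complete cell-killing and DMSO as no toxicity.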
ATXN2 expr inh – inhibitors of ATXN2 expression; HEK-293 ATXN2-luciferase reporter, luminescence, 24 h; Potency, µM (titrated, usually from 57 µM), hits mostly inhibitors; actives 0.72% (n = 360,000); further: nearly all actives have a fitted effect of over 55% in size
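ATXN2-luciferase reporter cells (luciferase flanked by upstream and downstream ATXN2 gene portions) were treated 24 h at 37 °C with compounds at up to 57 uM. SteadyGlo luminescence gave expression; GF-AFC fluorescence gave viability.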
TGFb CAGA inh – TGF-b pathway inhibition, cherry-pick retest. shares compounds with TGFb SMAD3 inh. HepG2 CAGA-GFP TGF-b reporter, GFP fluorescence, 18 h; cells stimulated with TGF-beta, 500 pg/mL. Potency, µM (doses to about 46.1 µM), most hits filed as inhibitors. actives 63% (n = 1,600); further: nearly all actives have a fitted effect of over 65% in size
HepG2 tox-2 – toxic to HepG2 cells in TGF-b counterscreen | shares compounds with TGFb SMAD3 inh | AID 720535 | HepG2 CAGA-GFP viability, ATP luminescence, 18 h; cells stimulated with TGF-beta, 500 pg/mL | Potency, µM (series often up to 46.1 µM), most hits filed as inhibitors | actives 27% (n = 1,600); further: nearly all actives have a fitted effect of over 70% in size
CCL64 TGFb inh – orthogonal confirmation of TGF-b inhibitors in CCL64 cells. CCL64 CAGA-GFP reporter, TGF-b stimulated, GFP fluorescence, 18 h. Potency, µM (doses to about 46.1 µM), actives largely listed as inhibitors. actives 41% (n = 1,600). shares compounds with TGFb SMAD3 inh; further: nearly all actives have a fitted effect of over 65% in size
TGFb COP inh – blocks TGF-b signaling in HepG2 COP reporter; Potency, µM (titrated, usually from 46.1 µM), most hits filed as inhibitors; actives 3% (n = 1,600); shares compounds with TGFb SMAD3 inh; HepG2 COP-GFP TGF-b reporter, GFP fluorescence, 18 h; cells stimulated by added recombinant TGF-beta; further: nearly all actives have a fitted effect of over 70% in size
Each line names hits and unclear results; the compound was inactive in the other large screens (follow-up assays come after a bar, where shown). The call rests on the fitted dose curve; in most records, active means well fitted curve in the direction sought with a large enough effect; inconclusive means small, poorly fitted or top-dose-only effect, or another doubt; inactive means no such curve, though single readings can be large; an effect the other way counts as inactive or inconclusive.

O=C(NC(Nc1nc2ccc([N+](=O)[O-])cc2s1)(C(F)(F)F)C(F)(F)F)c1cccnc1	A549 viability 7.3µM, ATXN viability inconclusive, TGFb SMAD3 inh 3.2µM, Nrf2 inh 5.8µM, ATXN2 expr inh inconclusive | TGFb CAGA inh 4.1µM | HepG2 tox-2 1.6µM | CCL64 TGFb inh 5.8µM | TGFb COP inh inactive
Fc1ccccc1-c1nnc2n1N=C(c1ccc(OC(F)F)c(OCC3CC3)c1)CS2	none
Cc1ccc(S(=O)(=O)N(CC(=O)Nc2ccc(C)cc2C)C(=O)N2CCN(C)CC2)cc1	none
CC1=CC(=C2C(=O)c3ccccc3C2=O)C=C(C)N1C	A549 viability inconclusive
Cc1ccc(NC(=O)CSc2nn(-c3ccc(Cl)cc3)c(=S)s2)cc1S(=O)(=O)N(C)C	TGFb SMAD3 inh inconclusive, Nrf2 inh inconclusive | TGFb CAGA inh inconclusive | HepG2 tox-2 inconclusive | CCL64 TGFb inh inactive | TGFb COP inh inactive
CCc1ccc(CNC(=O)c2ccc(NC(=O)N3CC(C)Sc4ccccc43)cc2)cc1 (centres undefined)	TGFb SMAD3 inh inconclusive
O=C(Nc1ccc(N2CCN(C(=O)c3ccc(Cl)cc3)CC2)cc1)c1ccc([N+](=O)[O-])o1	A549 viability inconclusive, ATXN viability inconclusive, TGFb SMAD3 inh 7.1µM, Nrf2 inh 21µM, HepG2 tox-1 13µM | TGFb CAGA inh 6.5µM | HepG2 tox-2 16µM | CCL64 TGFb inh inconclusive | TGFb COP inh inconclusive
O=C1CN(C(=O)COC(=O)CCc2ccccc2O)c2ccccc2N1	none
CCCCn1c(N)c(N(C(=O)CSc2nnnn2-c2ccccc2C)C2CCCC2)c(=O)[nH]c1=O	none
CC1(Cc2cccc(C(F)(F)F)c2)C(=O)Nc2ccc(-c3ccc(F)c(Cl)c3)cc21 (centres undefined)	TGFb SMAD3 inh 10µM, HepG2 tox-1 10µM, ATXN2 expr inh inconclusive (no result: A549 viability, ATXN viability, Nrf2 inh) | TGFb CAGA inh inconclusive | HepG2 tox-2 18µM | CCL64 TGFb inh inconclusive | TGFb COP inh inactive
COc1cc(/C=C/C(=O)c2ccc3c(c2)OCCO3)cc(Br)c1OCC(=O)N(C)C	A549 viability inconclusive, ATXN viability 28µM, TGFb SMAD3 inh 4µM, Nrf2 inh 21µM, ATXN2 expr inh 20µM | TGFb CAGA inh 3.7µM | HepG2 tox-2 3.3µM | CCL64 TGFb inh 21µM | TGFb COP inh inactive
CC(=O)Nc1ccc(S(=O)(=O)Nc2ccc3c(c2)CCC3)cc1	none
COc1ccccc1-c1cc(C(F)(F)F)nc(S(=O)(=O)CCCC(=O)N2CCCCC2C)n1 (centres undefined)	TGFb SMAD3 inh 10µM, Nrf2 inh inconclusive, ATXN2 expr inh inconclusive (no result: ATXN viability) | TGFb CAGA inh 9.2µM | HepG2 tox-2 18µM | CCL64 TGFb inh 4.6µM | TGFb COP inh inconclusive
Cn1cnnc1Sc1ccc(/C=C/C(=O)c2ccc(O)cc2)cc1[N+](=O)[O-]	A549 viability inconclusive, ATXN viability 7.1µM, TGFb SMAD3 inh inconclusive, Nrf2 inh 18µM (no result: ATXN2 expr inh) | TGFb CAGA inh 2.6µM | HepG2 tox-2 9.2µM | CCL64 TGFb inh 23µM | TGFb COP inh inconclusive
O=C(C1CCC(CNS(=O)(=O)c2cccc3nsnc23)CC1)N1CC=C(c2ccccc2)CC1 (centres undefined)	TGFb SMAD3 inh 8.9µM, Nrf2 inh 21µM, ATXN2 expr inh inconclusive | TGFb CAGA inh inconclusive | HepG2 tox-2 inconclusive | CCL64 TGFb inh inconclusive | TGFb COP inh inactive
Oc1ccccc1C=NCc1ccccc1	none (no result: A549 viability, TGFb SMAD3 inh, Nrf2 inh, HepG2 tox-1)
COc1ccccc1CCNC(=O)C(=O)NCC(c1ccco1)S(=O)(=O)c1ccccc1 (centres undefined)	none (no result: ATXN viability, Nrf2 inh, ATXN2 expr inh)
COC(=O)c1cc2occc2n1CC(=O)Nc1ccc(N(C)C)cc1	none
CCOc1ccc(CN2CCN(C(=O)c3cccc4ccccc34)CC2)cc1	TGFb SMAD3 inh inconclusive, Nrf2 inh inconclusive, ATXN2 expr inh inconclusive | TGFb CAGA inh 9.2µM | HepG2 tox-2 inconclusive | CCL64 TGFb inh inactive | TGFb COP inh inactive
COc1ccc2[nH]c3c(c2c1)CCN1C(=O)C(CC(=O)NCCC2=CCCCC2)C[C@H](C(=O)N2CCCCC2)[C@@]31C (some centres undefined)	A549 viability inconclusive, TGFb SMAD3 inh 7.9µM, Nrf2 inh inconclusive | TGFb CAGA inh inconclusive | HepG2 tox-2 inactive | CCL64 TGFb inh inactive | TGFb COP inh inactive
C[C@@H]1CN([C@@H](C)CO)C(=O)CCCn2cc(nn2)CO[C@H]1CN(C)C(=O)c1ccc2ccn(C)c2c1	none (no result: A549 viability, Nrf2 inh)
CS(=O)(=O)Nc1ccccc1C(=O)Nc1cc(Cl)cc(Cl)c1	ATXN viability inconclusive, TGFb SMAD3 inh 7.1µM, Nrf2 inh 13µM, ATXN2 expr inh 22µM | TGFb CAGA inh 7.3µM | HepG2 tox-2 inconclusive | CCL64 TGFb inh 8.2µM | TGFb COP inh inactive
CCOC(=O)c1c(C)[nH]c(C(=O)OCC(=O)NCCc2ccc(OCC)c(OCC)c2)c1C	A549 viability inconclusive, TGFb SMAD3 inh inconclusive, Nrf2 inh inconclusive | TGFb CAGA inh inconclusive | HepG2 tox-2 inconclusive | CCL64 TGFb inh inactive | TGFb COP inh inactive
CC1(Cc2ccc(F)c(Cl)c2)C(=O)Nc2c(Cl)cccc21 (centres undefined)	none (no result: A549 viability, Nrf2 inh)
N#CCc1ccc(NC(=O)/C=C/c2ccc([N+](=O)[O-])o2)cc1	A549 viability inconclusive, ATXN viability 13µM, TGFb SMAD3 inh 7.1µM, HepG2 tox-1 11µM, ATXN2 expr inh 8.9µM | TGFb CAGA inh 2.6µM | HepG2 tox-2 5.8µM | CCL64 TGFb inh 9.2µM | TGFb COP inh inconclusive
CCn1c(NC(=O)Nc2cccc(C)c2C)cc2sccc21	none
O=C(C1=C[C@@H](c2ccc(C(F)(F)F)cc2)C[C@@H](OCc2ccc(CO)cc2)O1)N1CCN(Cc2ccccc2)CC1	ATXN viability inconclusive, TGFb SMAD3 inh 14µM, ATXN2 expr inh inconclusive | TGFb CAGA inh 18µM | HepG2 tox-2 inactive | CCL64 TGFb inh inconclusive | TGFb COP inh inactive
Cc1ccc(-n2ncc3c2CC(C)(C)CC3NC(=O)c2c(C)noc2C)cc1 (centres undefined)	none
CC(Sc1nnc(-c2ccc(OC(F)F)cc2)n1N)C(=O)NCC1CCCO1 (centres undefined)	ATXN viability inconclusive
